The results in this text go back to PubChem BioAssay.

The nature of assay [1]: inhibitors of TNFa-induced NFkB p65 translocation, primary screen, imaging, HUVEC, MLSMR starter and 10KST1 sets (AID 438;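 active = inhibition above 20% together with a positive visual image hit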;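 also: compound added about 3h40 before a 20 min TNFalpha stimulation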;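 as to inhibition: signal is the nuclear over cytoplasmic p65 intensity ratio per well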). The note with it: HUVEC TNFa-induced p65 nuclear translocation; cell count: measured here: nuclei count (cytotoxicity indicator), at 2.08 µM; inhibition: at 2 µM, stronger effect = higher value, 0% TNFa-plus-vehicle, 100% no-TNFa wells.
Assay [2] is described as follows: inhibitors of mutant huntingtin aggregation, primary screen, imaging, exon1htt(103Q)mCFP cells, high-content imaging (AID 483;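 active = visual image review flags a hit and inhibition of aggregation exceeds 20%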;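 also: compound exposure lasted 3 days before fixation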;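 as to nuclei count: percent of the per-plate median nuclei count of sample wells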). The note with it: exon1htt(103Q)mCFP cell line, aggregate imaging, at 2 µM; inhibition of aggregation: stronger effect = higher value; nuclei count: measured here: cell count, toxicity.
Assay [3] in a line: inhibitors of E-selectin induction by TNFa, primary screen, imaging, HUVEC, immunofluorescence, MLSMR starter and 10KST1 sets (AID 487;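 active = visually confirmed hit in the image check and inhibition above 20%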;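 as to inhibition: signal is fraction of cell area covered by stained E-selectin grains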;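 as to nuclei count: 100% = median nuclei count of all wells on the same plate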). The note with it: HUVEC TNFalpha-induced E-selectin immunofluorescence imaging, at 2 µM; inhibition: stronger effect = higher value; nuclei count: measured here: cell number, toxicity.
Assay [4] concerns the target Voltage-gated potassium channel subunit beta-2 (Rattus norvegicus) (UniProt P62483). The experiment in a line: KvBeta enzyme negative modulators, primary screen, biochemical, NADPH fluorescence (AID 622;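 active = fluorescence slope higher than the sample average by over 3 SD, cut at about -0.22 in these data, passing the limit was not always enough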;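 also: slope of raw intensity against log time taken from 70 to 1610 s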). The note with it: recombinant KvBeta, 4-cyanobenzaldehyde reduction, at 10 µM, stronger effect = higher value.
Assay [5] shares this target. The assay is described as follows: KvBeta positive modulators, primary screen, biochemical, NADPH fluorescence (AID 623;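 active = NADPH fluorescence slope more negative than the mean of all samples by about 3 SD, 99.7% confidence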;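 also: fluorescence intensity change per second fitted from 20 to 320 s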). The note with it: Recombinant KvBeta, NADPH fluorescence decrease slope, 10 min; at 10 µM; stronger effect = lower value.
Assay [6] addresses Alpha-2C adrenergic receptor (Homo sapiens) (UniProt P18825). The experiment in a line: modulators of alpha2C/GIRK thallium flux, primary screen, cell-based, HEK293 alpha2C/GIRK1/2 (AID 624;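 active = fluorescence slope after compound addition differing from the mean of all screened samples at 99.7% confidence, in either direction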;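 also: slope of fluorescence ratio to pre-addition baseline per second over 15 to 24 s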). The note with it: thallium flux BTC fluorescence, at 10 µM, actives lie on both sides.
Assay [7] can be described thus: inhibitors of Sendai virus-induced IRF3 signaling, primary screen, TLR/RLR signaling modifier project, cell-based, Sendai virus stimulus, luciferase, 10K MLSCN set (AID 602276;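 active = inhibition at or above 50% at 10 µM; inactive = inhibition below 50%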;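 also: firefly luciferase from ISG56 promoter only with Renilla not read in this screen; 0% = Sendai virus plus DMSO and 100% = medium plus DMSO without virus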). The note with it: HEK293 RL24 IRF3 luciferase reporter, at 10 µM, stronger effect = higher value. (In general: Reporter assays use an easily measured gene product as a stand-in for the process of interest.)

Assay [8] is described as follows: inhibitors of poly I:C-induced TLR3 signaling, primary screen, cell-based, poly I:C stimulus, luciferase, 10K MLSCN set (AID 602277). The note with it: HEK293-TLR3 RL24 IRF3 luciferase reporter, at 10 µM, stronger effect = higher value.

Active and inactive are the calls of the source.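 The calls were made as follows, unless noted: active = inhibition of the reporter signal at or above 50%; inactive = inhibition below 50%.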

Alpha-2C adrenergic receptor (Homo sapiens), sequence (P18825 whole entry, looked up): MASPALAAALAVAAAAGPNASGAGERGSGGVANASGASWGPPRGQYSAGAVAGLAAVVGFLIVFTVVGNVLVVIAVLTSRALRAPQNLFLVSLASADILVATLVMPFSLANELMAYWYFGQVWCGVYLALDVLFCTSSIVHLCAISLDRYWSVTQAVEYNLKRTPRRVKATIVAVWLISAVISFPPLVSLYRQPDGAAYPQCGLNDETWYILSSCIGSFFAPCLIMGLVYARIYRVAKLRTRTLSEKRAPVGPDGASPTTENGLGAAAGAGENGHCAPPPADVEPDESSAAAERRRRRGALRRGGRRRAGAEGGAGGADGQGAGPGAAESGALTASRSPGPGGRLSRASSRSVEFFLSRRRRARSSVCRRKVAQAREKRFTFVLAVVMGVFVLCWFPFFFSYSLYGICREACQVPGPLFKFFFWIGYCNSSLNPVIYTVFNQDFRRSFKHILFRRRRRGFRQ
Voltage-gated potassium channel subunit beta-2 (Rattus norvegicus), sequence (P62483 whole entry, looked up): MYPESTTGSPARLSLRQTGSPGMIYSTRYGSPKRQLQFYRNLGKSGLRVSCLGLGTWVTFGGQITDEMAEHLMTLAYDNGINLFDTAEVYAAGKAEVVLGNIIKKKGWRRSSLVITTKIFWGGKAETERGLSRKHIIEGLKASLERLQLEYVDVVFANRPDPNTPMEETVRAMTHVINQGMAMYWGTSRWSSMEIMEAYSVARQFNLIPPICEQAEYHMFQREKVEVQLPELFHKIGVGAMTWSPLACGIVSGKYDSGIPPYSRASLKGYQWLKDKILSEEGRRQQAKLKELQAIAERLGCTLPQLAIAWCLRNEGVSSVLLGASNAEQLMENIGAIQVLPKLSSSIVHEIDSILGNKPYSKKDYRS

For the compound `Cn1cccc1Cc1nnc(SCC(=O)NCC2CCCO2)n1-c1ccc(F)cc1` (centres undefined), in assay [1], the cell count was determined as 716. Besides, the inhibition was -4% (inactive) in assay [1], -44.1% (inactive) in assay [3], 10.8% (inactive) in assay [7] and 39.9% (inactive) in assay [8]. The inhibition of aggregation in assay [2] was 50.2% (active). Moreover, the values for the nuclei count in assay [2] and in assay [3] were 95.9% and 111%, respectively. Besides, the fluorescence slope in assay [4] is -0.537 (inactive). Moreover, the NADPH fluorescence slope in assay [5] is -3e-05 (inactive). In assay [6], the slope was 0.00677 (inactive).

For the compound `CCOc1ccc2[nH]c(=O)c(CN(Cc3nnnn3CCc3ccccc3)CC3CCCO3)cc2c1` (centres undefined), in assay [1], the cell count was 742. The inhibition was -1.7% (inactive) in assay [1], 17.7% (inactive) in assay [3], 3.9% (inactive) in assay [7] and 16.9% (inactive) in assay [8]. Moreover, in assay [2], the inhibition of aggregation was -4.9% (inactive). In addition, the nuclei count in assay [2] stood at 113%; in assay [3], 107%. Also, the fluorescence slope in assay [4] is -0.476 (inactive). In assay [5], the NADPH fluorescence slope is -0.000196 (inactive). Moreover, the slope in assay [6] is 0.00465 (inactive).

Regarding `Cc1cccc(Cn2c(SCC(=O)Nc3ccccc3)nc3c2c(=O)[nH]c(=O)n3C)c1`, the cell count in assay [1] was found to be 467. The inhibition is 5.4% (inactive) in assay [1], 4.7% (inactive) in assay [3], 14.6% (inactive) in assay [7] and 13.4% (inactive) in assay [8]. Besides, the inhibition of aggregation in assay [2] is 44.6% (inactive). The figures for the nuclei count in assay [2] and in assay [3] were 83.4% and 89.8%, respectively. Also, the fluorescence slope in assay [4] is -0.394 (inactive). In assay [5], the NADPH fluorescence slope was 2.9e-05 (inactive). Further, the slope in assay [6] was 0.0074 (inactive).

`Cc1ccc2c(c1)C(O)(CC(=O)c1ccc3c(c1)OCO3)C(=O)N2` (centres undefined): in assay [1], the cell count came out at 671. Further, the inhibition in assay [1] is 9.5% (inactive); in assay [3] it was 16.8% (inactive); in assay [7], 0.102% (inactive); in assay [8], 23% (inactive). Besides, the inhibition of aggregation in assay [2] is -46.3% (inactive). Moreover, the nuclei count in assay [2] is 93.9%; in assay [3] it was 93.3%. For the same compound, the fluorescence slope in assay [4] was -0.511 (inactive). The NADPH fluorescence slope in assay [5] is -5e-05 (inactive). Also, the slope in assay [6] is 0.00523 (inactive).

Take `Cc1nn(C)cc1NC(=O)CCSc1nc(-c2ccco2)cc(C(F)(F)F)n1`: the cell count in assay [1] is 452. Besides, the inhibition in assay [1] was -13.9% (inactive); in assay [3], 35.1% (inactive); in assay [7], -8.54% (inactive); in assay [8], -43.3% (inactive). In addition, the inhibition of aggregation in assay [2] is -12.3% (inactive). Also, the nuclei count in assay [2] turned out to be 107%; in assay [3], 106%. Also, the fluorescence slope in assay [4] is -0.615 (inactive). For the same compound, the NADPH fluorescence slope in assay [5] was -1.6e-06 (inactive). In addition, the slope in assay [6] is 0.00399 (inactive).

As to `c1ccc(C(Cc2nc(-c3ccccn3)no2)c2ccccc2)cc1`, in assay [1], the cell count was found to be 337. The inhibition in assay [1] was -8% (inactive); in assay [3], -83.3% (inactive); in assay [7], 20.3% (inactive); in assay [8], 14.4% (inactive). Besides, the inhibition of aggregation in assay [2] was 4% (inactive). For the same compound, the nuclei count in assay [2] was 110%; in assay [3] it was 100%. In addition, the fluorescence slope in assay [4] is -0.449 (inactive). Moreover, the NADPH fluorescence slope in assay [5] was -6.2e-05 (inactive). For the same compound, the slope in assay [6] is 0.00562 (inactive).

On to `CN1CC=C2C(C#N)=C(N)C(C#N)(C#N)C(Cc3ccccc3)C2C1` (centres undefined), for which the cell count in assay [1] turned out to be 556. For the same compound, the inhibition in assay [1] is 10% (inactive); in assay [3] it was -7.7% (inactive); in assay [7], 4.84% (inactive); in assay [8], 8.81% (inactive). In addition, the inhibition of aggregation in assay [2] was 0.5% (inactive). The nuclei count in assay [2] amounted to 81.2%; in assay [3] it was 102%. Besides, the fluorescence slope in assay [4] was -0.507 (inactive). Moreover, the NADPH fluorescence slope in assay [5] is -2.1e-05 (inactive). The slope in assay [6] was 0.0052 (inactive).

For the compound `CCOC(=O)N1CCC2(O)CCCCC2C1c1ccc(F)cc1` (centres undefined), in assay [1], the cell count amounted to 450. Moreover, the inhibition was -1.7% (inactive) in assay [1], -73.3% (inactive) in assay [3], 14.6% (inactive) in assay [7] and 22.6% (inactive) in assay [8]. Also, in assay [2], the inhibition of aggregation is -11.2% (inactive). Further, the figures for the nuclei count in assay [2] and in assay [3] were 108% and 109%, respectively. Besides, the fluorescence slope in assay [4] was -0.439 (inactive). The NADPH fluorescence slope in assay [5] was 1.9e-05 (inactive). Further, the slope in assay [6] was 0.00629 (inactive).

On to `Cc1cc(Nc2ccc(N3CCC(C)CC3)cc2)n2ncnc2n1`, for which the cell count in assay [1] was 426. Besides, the inhibition is -2.4% (inactive) in assay [1], -18.3% (inactive) in assay [3], -6.44% (inactive) in assay [7] and -3.16% (inactive) in assay [8]. In assay [2], the inhibition of aggregation was 6% (inactive). Also, the nuclei count in assay [2] came out at 103%; in assay [3] it was 115%. For the same compound, in assay [4], the fluorescence slope was -0.602 (inactive). In assay [5], the NADPH fluorescence slope is 7e-05 (inactive). Moreover, the slope in assay [6] is 0.00396 (inactive).

Turning to `COc1ccccc1N1CCN(C(=O)N2CCOCC2)CC1`, the cell count in assay [1] was determined as 683. Besides, the inhibition is -8.1% (inactive) in assay [1], -80.8% (inactive) in assay [3], 19% (inactive) in assay [7] and 26.2% (inactive) in assay [8]. Further, the inhibition of aggregation in assay [2] is -2.9% (inactive). Further, the nuclei count amounted to 100% in assay [2] and 107% in assay [3]. Besides, the fluorescence slope in assay [4] is -0.417 (inactive). Moreover, in assay [5], the NADPH fluorescence slope was -6.2e-05 (inactive). Also, in assay [6], the slope is 0.00512 (inactive).

With `CCOc1cc(NC(=O)c2ccco2)c(OCC)cc1NC(=O)CCC(=O)NCc1cccnc1`, in assay [1], the cell count was 600. Moreover, the inhibition in assay [1] was 4.9% (inactive); in assay [3], 16% (inactive); in assay [7], 9.41% (inactive); in assay [8], 23.3% (inactive). For the same compound, in assay [2], the inhibition of aggregation is 2.6% (inactive). For the same compound, the nuclei count was found to be 97.7% in assay [2] and 90.3% in assay [3]. In addition, the fluorescence slope in assay [4] is -0.358 (inactive). Besides, the NADPH fluorescence slope in assay [5] is 1.7e-05 (inactive). In addition, the slope in assay [6] was 0.00315 (inactive).

On to `NC(=O)c1sc2nc3c(c(-c4ccco4)c2c1N)CCC3`, for which, in assay [1], the cell count turned out to be 365. Also, the inhibition in assay [1] is 5.8% (inactive); in assay [3], -32.2% (inactive); in assay [7], 16.4% (inactive); in assay [8], -2.19% (inactive). The inhibition of aggregation in assay [2] is 1.6% (inactive). The nuclei count in assay [2] amounted to 87.8%; in assay [3], 121%. Moreover, in assay [4], the fluorescence slope was -0.366 (inactive). Also, the NADPH fluorescence slope in assay [5] is -6.5e-05 (inactive). The slope in assay [6] was 0.00352 (inactive).

Turning to `CN=Cc1cc(-c2ccccc2)sc1O`, the cell count in assay [1] worked out at 330. Besides, the inhibition was -2% (inactive) in assay [1], -90.3% (inactive) in assay [3], -23.3% (inactive) in assay [7] and -118% (inactive) in assay [8]. In addition, in assay [2], the inhibition of aggregation is -19.3% (inactive). For the same compound, the nuclei count stood at 126% in assay [2] and 114% in assay [3]. Further, the fluorescence slope in assay [4] is -0.574 (inactive). Further, the NADPH fluorescence slope in assay [5] was -1.5e-05 (inactive). In addition, in assay [6], the slope is 0.00861 (inactive).

As to `O=C1c2ccccc2C(Nc2ccc3c(c2)OCCO3)N1Cc1ccc2c(c1)OCO2` (centres undefined), the cell count in assay [1] was determined as 597. Moreover, the inhibition was 3.4% (inactive) in assay [1], -14.2% (inactive) in assay [3], 3.99% (inactive) in assay [7] and 50.1% (active) in assay [8]. The inhibition of aggregation in assay [2] is -2.8% (inactive). Moreover, the nuclei count in assay [2] came out at 102%; in assay [3], 106%. Besides, the fluorescence slope in assay [4] was -0.553 (inactive). In assay [5], the NADPH fluorescence slope is -5e-05 (inactive). For the same compound, the slope in assay [6] is 0.00464 (inactive).

The inhibition is the relative decrease from the control value, in per cent.
